Bioassay records: PubChem BioAssay, National Center for Advancing Translational Sciences (NCATS)
The list is not random: actives were taken first. Their share in the collection is about 6.8%.
KB-V1 cytotox – qHTS assay for MDR1-selective chemotherapeutics: Primary screen using the drug-selected MDR subline cells KB-V1 | KB-V1 MDR cells viability, CellTiter-Glo, 72 h | Potency, µM (highest dose often 46.1 µM), usual class: cytotoxic | hit rate 3.4% among 400,000; further: on the % scale 0 is the no-effect control and ±100 the full control effect; nearly all actives have a fitted effect of over 60% in size
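Luminescent ATP read-out (CellTiter-Glo, 10 min) measures survival of drug-selected KB-V1 MDR cells after 72 h, 37 degrees C compound exposure. Medium: phenol-red-free DMEM, 10% FBS. Values from fitted concentration-response curves.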
SW480 rerep – A quantitative high throughput screen for small molecules that induce DNA re-replication in SW480 colon adenocarcinoma cells. SW480 DNA re-replication, Hoechst DNA content imaging, 48 h. Potency, µM (titrated, usually from 46.1 µM), without a hit: at the highest dose re-replication activation, most hits filed as activators. hit rate 1.8% among 340,000. AID 624297, 2012; further: % of control where 0% means no effect; nearly all actives have a fitted effect of over 55% in size
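Quantitative HTS format with DMSO vehicle controls; 48 hr drug incubation at 37 C, then 40 min Hoechst staining and scanning imager measurement at 405 nm excitation.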
PTAP TSG101 blk – qHTS Assay for Iinhibitors of HIV-1 Budding by Blocking the Interaction of PTAP/TSG101; Fluorescence polarization, FITC-PTAP peptide / Tsg101 binding; Potency, µM (series often up to 115 µM), without a hit: at the top dose activity change, negative = inhibition, usual class: inhibitors; 340,000 tested, under 10 active; AID 493005, 2010; active means well fitted inhibition curve with a large enough effect in the main read-out, with a control signal flat, not every such curve was filed as active; inconclusive means small, poorly fitted or top-dose-only effect, or effect the other way, or a change in a side signal; inactive means no such curve, though single readings can be large or run the other way; further: % of control where 0% means no effect
Target sequence (Q99816 whole entry, looked up): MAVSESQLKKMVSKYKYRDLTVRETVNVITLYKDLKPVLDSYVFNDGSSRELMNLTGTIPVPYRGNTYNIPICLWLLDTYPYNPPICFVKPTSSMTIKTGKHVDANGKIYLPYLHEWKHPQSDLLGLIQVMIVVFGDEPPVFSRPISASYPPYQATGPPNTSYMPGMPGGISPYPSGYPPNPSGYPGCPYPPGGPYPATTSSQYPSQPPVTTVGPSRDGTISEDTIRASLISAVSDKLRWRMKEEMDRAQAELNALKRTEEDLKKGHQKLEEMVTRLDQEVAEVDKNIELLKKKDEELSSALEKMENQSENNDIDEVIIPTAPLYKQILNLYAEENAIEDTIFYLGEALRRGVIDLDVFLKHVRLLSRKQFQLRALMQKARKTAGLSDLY
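Tsg101 binding domain (10 uM final) was mixed with compound and a FITC-labeled PTAP peptide (50 nM final) in HEPES pH 7.5 buffer with NaCl, Tween 20, EDTA and TCEP; fluorescence polarization was read after 20 min at r.t.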
KB-3-1 cytotox – qHTS assay for MDR1-selective chemotherapeutics: Primary screen using the parental adenocarcinoma cell KB-3-1. Potency, µM (highest dose often 46.1 µM), usual class: cytotoxic. hit rate 1.4% among 400,000. KB-3-1 viability, CellTiter-Glo ATP luminescence, 72 h; further: on the % scale 0 is the no-effect control and ±100 the full control effect; nearly all actives have a fitted effect of over 60% in size
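Parental KB-3-1 viability, qHTS format: 72 h compound exposure, 37 °C; CellTiter-Glo; media-only wells and DMSO plates as controls; concentration-effect fits on corrected data.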
MCF10A rerep – A quantitative high throughput screen for small molecules that induce DNA re-replication in MCF 10a normal breast cells. hit rate 2.9% among 350,000. MCF 10A DNA re-replication, Hoechst nuclear intensity, 48 h. Potency, µM (highest dose often 46.1 µM), without a hit: top-dose activity, positive = re-replication, most hits filed as activators. AID 624296, 2012; further: % of control where 0% means no effect; nearly all actives have a fitted effect of over 50% in size
PINK1 modulator – A Quantitative High throughput Screen to Identify Chemical Modulators of PINK1 Expression. PINK1 immunofluorescence, high-content cytometry, 24 h. Potency, µM (titrated, usually from 76.6 µM), without a hit: at the highest dose activation (PINK1 increase), usual class: activators. hit rate 0.2% among 410,000. AID 624263, 2012; active means well fitted activation curve with a large enough effect; inconclusive means small, poorly fitted or top-dose-only effect; cell line not stated here; further: % of control where 0% means no effect; nearly all actives have a fitted effect of over 65% in size
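Stable cell line, 250 cells/well, 12 h attachment; compounds pinned at 5 concentrations, 24 h; CCCP control. Fixed with nuclear dye, primary antibodies 12 h at 10 degrees C, secondary plus cell stain; laser-scanning cytometer read.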
Numbers without * were called inactive; i = inactive; ? = inconclusive; . = not tested or not shown; [ ] = another dose, or the depositor's remark. Unless noted, the call rests on the fitted dose curve; in most records, active means well fitted curve in the direction sought with a large enough effect; inconclusive means small, poorly fitted or top-dose-only effect, or another doubt; inactive means no such curve, though single readings can be large; an effect the other way counts as inactive or inconclusive. Potency means the concentration at half of the fitted maximal effect.

SMILES	KB-V1 cytotox	SW480 rerep	PTAP TSG101 blk	KB-3-1 cytotox	MCF10A rerep	PINK1 modulator
COc1ccc2nc(C)cc(NCc3ccc(F)cc3)c2c1	i	?	?	i	18µM*	10%
CC(C)C(NS(C)(=O)=O)c1nnc2n1CCN(Cc1ccc(Cl)cc1)CC2 (stereo not given)	.	.	.	.	.	2%
Cc1nnc(SCc2ccc(Cl)cc2)nc1/C=C/N(C)C	i	-5%	-7%	i	18µM*	2%
CCn1c2ccccc2c2cc(NC(=O)CNCc3ccccc3OC)ccc21	?	7.3µM*	-7%	?	7.3µM*	17%
Cc1cc(NC(=O)c2ccc(S(=O)(=O)N3CCc4ccccc43)cc2)no1	i	1%	-3%	i	-6%	6%
O=C(Nc1cc(S(=O)(=O)N2CCOCC2)ccc1Cl)c1cc([N+](=O)[O-])ccc1Cl	?	12µM*	-5%	?	81%	-4%
OC(CN1CCN(c2ccccn2)CC1)Cn1c2ccc(Cl)cc2c2cc(Cl)ccc21 (stereo not given)	?	?	-4%	?	21µM*	2%
O=C(COc1ccccc1F)Nc1ccc2nc(SCC(=O)N3CCOCC3)sc2c1	.	.	.	.	.	1%
COc1ccc(-c2cn3c(C)c(C(=O)N4CCN(c5ccc(F)cc5)CC4)sc3n2)cc1	i	-3%	0%	i	17%	2%
CSc1cccc(NC(=O)C2CCN(S(=O)(=O)c3ccc4c(c3)CCCN4C(=O)C3CCC3)CC2)c1	i	.	.	i	.	-1%
Cc1ccc(C2Oc3ccccc3C3=C2C(c2cccs2)n2ncnc2N3)cc1 (stereo not given)	i	?	-1%	9.2µM*	5.8µM*	5%
O=C(O)c1ccc(/C=C/C(=O)c2ccc3c(c2)OCCCO3)cc1	?	21µM*	1%	?	?	-2%
CC1CC(C)C[N+](=C2C=C(N3CCCC3)CC(C)(C)C2)C1 (stereo not given)	i	?	-6%	5.8µM*	26%	?
Cc1cc(C)c(NC(=O)CN2C(=O)c3cccnc3Oc3ccc(C)cc32)c(C)c1	.	.	.	.	.	1%
OC(c1ccc2c(c1)CN(Cc1ccc3nsnc3c1)CCO2)C1CCCCC1 (stereo not given)	.	.	.	.	.	0%
Cc1cc(Cl)c(S(=O)(=O)N2CCN(c3ccc(F)cc3)CC2)cc1OCC(N)=O	?	0%	0%	i	-4%	4%
CC(Sc1nc2ccccc2s1)C(=O)NC1CCCc2ccccc21 (stereo not given)	21µM*	-3%	0%	i	?	1%
CN(C)/C=C/C(=O)c1cnc(-c2ccccc2Cl)s1	i	11%	-4%	i	?	0%
COc1ccc(C(=O)c2ccc(N(C)C)cc2)c(OC)c1	?	4.5µM*	0%	5.6µM*	2.2µM*	19%[38.3 µM]
CC(=O)c1ccc(N2CCN(C(C)C(=O)NC3CCCc4ccccc43)CC2)cc1 (stereo not given)	9.2µM*	-25%	0%	21µM*	-1%	-2%
Cc1ccc(-c2nnc(SCc3ccccc3)o2)cc1	.	.	.	.	.	0%
N#Cc1cc2c(nc1SCC(=O)Nc1sc3c(c1C#N)CCC3)CCCCC2	i	18µM*	-2%	i	0.82µM*	?
COc1cccc(N2CCN(C(=O)CCCCCNc3nc(=S)[nH]c4ccccc34)CC2)c1	10µM*	?	-1%	i	28%	-1%
COc1ccc(C)cc1NC(=O)N1CCCn2nc(C)cc21	?	.	.	i	.	1%
COC(=O)C1CCC(=O)N1C(c1ccc(OC)cc1)c1cc(OC)c(OC)c(OC)c1 (stereo not given)	7.3µM*	0.73µM*	-2%	0.82µM*	1.3µM*	14%
